tim10-1 inh: inhibits growth of tim10-1 mutant yeast. S. cerevisiae tim10-1 ts strain growth, BacTiter-Glo, 24 h. inhibition, % at 20 µM. hit rate 2.2% among 330,000;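 active = inhibition of at least 40%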;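 also: mutant grown at 25 °C; 0% = DMSO wells with yeast and 100% = wells holding no yeast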
PfHsp90 yeast 2: growth inhibition of yeast expressing Plasmodium Hsp90; AID 504621; inhibition, % at 9.4 µM; hit rate 0.32% among 310,000; S. cerevisiae expressing PfHsp90, BacTiter-Glo ATP, 48 h; yeast lacking PDR1 and PDR3 efflux regulators;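 active = every replicate shows inhibition above about 80%, whatever the replicate mean, limit read from the data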;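 also: 0% = DMSO neutral controls and 100% = 20 µM radicicol positive controls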
TIM10 inh: growth inhibitors of TIM10 yeast strain; S. cerevisiae TIM10 strain growth, BacTiter-Glo luminescence, 24 h; inhibition, % at 10 µM; hit rate 1.4% among 330,000; AID 463195;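 active = inhibition of 40% or more at the single tested concentration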;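 also: wild-type TIM10 isogenic control strain grown at permissive 25 °C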
SKKanGAS inh: inhibitors of SKKanGAS S. pyogenes growth in kanamycin (SK-promoter or general growth effect); BacTiter-Glo, 6 h; inhibition, % at 7.5 µM; hit rate 1.3% among 300,000; AID 1662;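 active = mean replicate score, as percent of positive control median, at least 50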;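 also: strain carries kanamycin resistance gene driven by streptokinase promoter and grows in 40 µg/ml kanamycin; loss of luminescence reflects streptokinase promoter inhibition or plain growth inhibition; 0% = median of DMSO wells and 100% = positive control at its reference dose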
tim23-1 inh: growth inhibitors of tim23-1 mutant yeast; S. cerevisiae tim23-1 growth, BacTiter-Glo luminescence, 24 h; inhibition, % at 20 µM; hit rate 1.3% among 330,000; AID 463212;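 active = growth inhibition of the mutant yeast at or above 50%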;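 also: temperature-sensitive mutant grown at 25 °C; plate controls were DMSO-treated mutant yeast for no effect and medium wells lacking yeast for full effect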
tim10-1 confirm: tim10-1 yeast growth inhibition, confirmed. S. cerevisiae tim10-1 ts strain growth, BacTiter-Glo, 24 h. inhibition, % at 20 µM. AID 463213. hit rate 56% among 7,400. shares compounds with tim10-1 inh;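 active = inhibition of yeast growth at or above a set limit in either of two repeat tests at 20 µM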;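 also: tim10-1 mutant grown at permissive 25 °C to find synthetic lethal compounds; 0% = DMSO yeast wells and 100% = medium wells without yeast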
tim10 confirm: TIM10 yeast growth inhibition, confirmed; inhibition, % at 10 µM; AID 463215; shares compounds with TIM10 inh; S. cerevisiae tim10 strain growth, BacTiter-Glo luminescence, 24 h; hit rate 63% among 4,600;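 active = inhibition of yeast growth at or above a set limit in either of two replicates at 10 µM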;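 also: this counterscreen used the strain with wild-type TIM10; 0% = yeast with DMSO and 100% = medium wells lacking yeast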
tim23-1 conf: tim23-1 yeast growth inhibition, confirmed; shares compounds with tim23-1 inh; S. cerevisiae tim23-1 growth, BacTiter-Glo luminescence, 24 h; inhibition, % at 20 µM; hit rate 83% among 4,400; AID 463218;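 active = inhibition above about 39% in either of two replicate wells at 20 µM, limit read from the data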;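 also: temperature-sensitive tim23-1 mutant grown at 25 °C; 0% = DMSO wells with yeast and 100% = medium wells without yeast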
The depositor's hits bear a star; ? = inconclusive; nt = not tested or not shown. Shown are actives, neighbours in structure and some others; about 4.4% of the full set was active somewhere.

SMILES | tim10-1 inh | PfHsp90 yeast 2 | TIM10 inh | SKKanGAS inh | tim23-1 inh | tim10-1 confirm | tim10 confirm | tim23-1 conf
CCN(CC)CCN(Cc1cc2cccc(C)c2[nH]c1=O)C(=S)Nc1ccccc1 | 22.7 | -8.1 | -0.2 | 4.0 | 26.0 | nt | nt | nt
COc1ccccc1N(C)S(=O)(=O)c1ccc(C)c(C(=O)NCc2ccccn2)c1 | -2.2 | 16.7 | -1.8 | nt | 8.9 | nt | nt | nt
CCOC(=O)C1CCN(C(=O)c2c(C)oc3c2C(=O)c2ccccc2C3=O)CC1 | 48.2* | 10.3 | 32.9 | 14.6 | 50.8* | 34.4* | nt | 59.0*
COc1ccc(NC(=O)CC2C(=O)N(C)C(=S)N2Cc2cccs2)cc1 (stereo not drawn) | 21.2 | -1.8 | -1.9 | 2.7 | 18.1 | nt | nt | nt
COc1ccc(NCc2nc3ccccc3n2CCOc2ccccc2)cc1 | 48.9* | -20.4 | 14.4 | 25.1 | 77.3* | 39.6* | nt | 81.0*
Cc1nc(SCc2nc3ccc([N+](=O)[O-])cc3[nH]2)c2oc3ccccc3c2n1 | 14.6 | 1.3 | -8.3 | nt | 37.4 | nt | nt | nt
Cc1cccc(/C(N)=N/OC(=O)C23CC4CC(CC(C4)C2)C3)c1 | 55.5* | -18.7 | 79.8* | 0.4 | 67.8* | 57.1* | 5.3 | 65.8*
c1ccc(-c2nc(NC3CCCC3)c3ccccc3n2)cc1 | 45.8* | 14.6 | 41.3* | -5.8 | 53.2* | 35.8* | 17.1 | 67.5*
O=C1N=C(c2ccccc2)S/C1=C\c1cccs1 | 6.4 | -0.3 | 24.5 | -0.7 | 36.2 | nt | nt | nt
COc1cccc(Nc2ccc([N+](=O)[O-])c3nonc23)c1 | 57.2* | -15.0 | 29.8 | 3.8 | 70.2* | 22.1 | nt | 78.5*
CC1CCCCC1NC(=O)CN1CCN(S(=O)(=O)c2ccc(Br)s2)CC1 (stereo not drawn) | 23.6 | 7.4 | 22.5 | nt | 38.8 | nt | nt | nt
CCc1ccccc1N(CC(=O)NC(C)c1ccccc1)S(C)(=O)=O (stereo not drawn) | -6.2 | 4.5 | -6.5 | -4.9 | -3.6 | nt | nt | nt
Cc1cc(=O)oc2c(C(=O)/C=C\c3cccs3)c(O)ccc12 | 53.8* | -70.4 | 55.7* | 12.4 | 73.2* | 79.5* | 64.1* | 66.3*
CCOc1cc(/C=C(\C#N)C(N)=O)ccc1OS(=O)(=O)c1ccccc1 | 47.8* | -7.9 | 31.3 | 4.3 | 56.7* | 37.8* | nt | 58.1*
CC(=O)c1c(C)[nH]c(C(=O)CN2CCN(S(=O)(=O)c3ccccc3F)CC2)c1C | -5.7 | -12.9 | 1.5 | nt | -5.0 | nt | nt | nt
Cc1cccc(OCC(=O)O/N=C(\N)Cc2ccc([N+](=O)[O-])cc2)c1 | 15.2 | 0.7 | 32.0 | -1.6 | 24.8 | nt | nt | nt
O=C(Nc1cccc(S(=O)(=O)N2CCCCC2)c1)C1CC(=O)N(c2ccc3c(c2)OCCO3)C1 (stereo not drawn) | 11.9 | 0.8 | 9.3 | 0.8 | 10.0 | nt | nt | nt
O=C(NC1=NCCS1)c1cc(-c2cccs2)nc2ccccc12 | 48.2* | -10.8 | 45.8* | 0.6 | 50.3* | 46.5* | 31.0* | 53.6*
CN(C)NC(=S)Nc1cccc(C(F)(F)F)c1 | 16.0 | -13.4 | 3.7 | 0.9 | -5.3 | nt | nt | nt
Cc1cc(C)c(S(=O)(=O)c2ccccc2)c(OC(=O)c2cc(F)c(F)cc2Cl)n1 | 48.3* | 38.9 | 45.2* | -6.4 | 66.1* | 33.0* | 13.2 | 72.3*
COc1ccc(-c2cc(-c3cc(C)ccc3O)[nH]n2)cc1 | 51.9* | -5.2 | 50.9* | ? | 68.9* | 45.1* | 45.0* | -26.1
N#Cc1c(NC(=S)NC(=O)c2ccccc2)sc2c1CCCC2 | 24.0 | 0.7 | 1.9 | 2.9 | 10.5 | nt | nt | nt
CC(C)CCNC(=S)Nc1ccc([N+](=O)[O-])cc1 | 73.5* | 14.1 | 51.6* | 1.6 | 59.8* | 67.5* | -40.5 | 55.7*
O=C(O)COc1ccccc1/C=N/NC(=O)CNC(=O)c1ccco1 | 3.3 | 7.4 | -1.7 | 4.5 | 16.2 | nt | nt | nt
C#CCOCCOCCOCCNc1nc(N2CCN(C(=O)CCCCCCCCCCNC(=O)[C@H](CCCCN)n3cc(CCCC(=O)O)nn3)CC2)nc(N2CCN(C(=O)CCCCCCCCCCNC(=O)[C@H](CCCN=C(N)N)n3cc(C[C@@H](C)CC)nn3)CC2)n1 | 43.7* | 18.3 | 10.9 | 3.5 | 51.7* | 38.0* | nt | 52.6*
SMILES | tim10-1 inh | PfHsp90 yeast 2 | TIM10 inh | SKKanGAS inh | tim23-1 inh | tim10-1 confirm | tim10 confirm | tim23-1 conf
O=C(N/N=C/c1ccc([N+](=O)[O-])o1)c1ccccc1-n1cccc1 | 29.5 | -5.8 | 35.8 | 20.1 | 39.8 | nt | nt | nt
Cc1cccc(CS(=O)(=O)c2ncc(Cl)c(C(=O)Nc3c(C)cccc3C)n2)c1 | 46.2* | -10.1 | 8.7 | -20.7 | 55.8* | -54.9 | nt | 20.6
O=c1/c(=C/c2ccco2)sc2nc(-c3ccccc3Br)nn12 | 45.0* | 3.0 | 63.7* | nt | 57.1* | 40.7* | 51.0* | 45.2*
CCCCNC(=S)Nc1ccc(Oc2ccccc2)cc1 | 15.7 | 15.7 | 16.6 | 2.0 | 42.3 | nt | nt | nt
COc1ccc(CCNc2oc(-c3ccco3)nc2C#N)cc1 | 42.4* | -12.5 | 52.0* | -0.2 | 64.1* | -5.2 | 36.9* | 67.9*
O=C1c2cccc(O)c2C(=O)c2c(O)cc(CO)cc21 | 54.1* | nt | 39.3 | -9.6 | 70.6* | 39.2* | nt | 83.7*
Cn1c(SCC(=O)NC(=O)Cc2ccccc2)nnc1-c1ccc(F)cc1 | -8.5 | 5.2 | -4.0 | nt | -5.7 | nt | nt | nt
COc1cc2c(cc1OC)C(C)N(C(=O)Nc1cc(C)cc(C)c1)CC2 (stereo not drawn) | 23.0 | -7.7 | 12.0 | 0.3 | 17.7 | nt | nt | nt
CCCCc1c(C)c(C#N)c2nc3ccccc3n2c1NCCN(C)C | 57.2* | 17.7 | 51.9* | -6.6 | 65.3* | 63.0* | 37.2* | 68.8*
CCOc1ccc(N2C(=O)CC(N3CCC(O)(c4ccc(Br)cc4)CC3)C2=O)cc1 (stereo not drawn) | 38.7 | ? | 15.5 | 3.9 | 24.4 | nt | nt | nt
COc1ccc(CCN2C(=O)NC(NS(=O)(=O)c3ccccc3)(C(F)(F)F)C2=O)cc1OC (stereo not drawn) | -15.1 | -8.7 | 7.0 | 1.7 | -1.4 | nt | nt | nt
O=C(c1ccc(Oc2ccc(C(F)(F)F)cn2)cc1)N1CCN(c2ccccc2)CC1 | 34.6 | -10.5 | 25.1 | 1.6 | 32.8 | nt | nt | nt
COc1ccc(C(=O)Oc2c(CN3CCOCC3)cc(Cl)c3cccnc23)cc1 | 41.0* | 8.1 | 26.9 | -14.4 | 54.4* | 33.4* | nt | 45.5*
O=C(NC1CCCC1)C1CCN(C(=O)c2cccc(Cl)c2)CC1 | 15.1 | -1.5 | -17.0 | 9.9 | 13.8 | nt | nt | nt
Cc1c(C)c2ccc(OCC(=O)N3CCN(C(=O)C4COc5ccccc5O4)CC3)cc2oc1=O (stereo not drawn) | 4.6 | 3.6 | -4.9 | 2.1 | 3.2 | nt | nt | nt
CCn1ccc(C(=O)Nc2ccc3c(c2)CCC3)n1 | 33.6 | -27.3 | 12.2 | -1.1 | 21.6 | nt | nt | nt
Cc1ccc(/C(N)=N/OC(=O)/C=C/c2ccccc2)cc1 | 59.9* | -35.0 | 71.9* | -3.1 | 66.7* | 47.0* | 78.2* | 77.3*
Cc1ccc(N=Cc2cc(Br)cc(Cl)c2O)cc1 | 51.0* | -61.5 | 33.4 | 12.1 | 77.3* | 16.9 | nt | 77.7*
Cc1ccc(N2C(=O)C3CC(c4ccccc4)=C4C5C=CC(C6C(=O)N(c7ccc(C)cc7C)C(=O)C56)C4C3C2=O)c(C)c1 (stereo not drawn) | 15.3 | 1.4 | 12.3 | 5.0 | 21.3 | nt | nt | nt
COc1cccc(C2NC(c3cccc(OC)c3O)C(C)C(=O)C2C)c1O (stereo not drawn) | 29.2 | -1.5 | -8.8 | 12.3 | 8.9 | nt | nt | nt

Screening data from PubChem BioAssay.
